Compounds with a hit are over-represented: about 7.3% of the library has one in this group of screens.
Rab9 prom act = activates the Rab9 promoter; Huh7 Rab9 promoter-luciferase reporter, luminescence, 24 h; Potency, µM (highest dose often 9.22 µM), for inactives: top-dose activation, negative = inhibition, usual class: activators; 320,000 tested, 2.8% active; AID 485297; also: % of control where 0% means no effect; nearly all actives have a fitted effect of over 60% in size
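Cells were plated at 1500 per well in reduced-serum medium with 10% FBS and left 2 h. Compound in DMSO was then added for 24 h at 37 °C. Reporter signal was read by luminescence after 10 min with luciferase detection reagent.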
SMN2 splice up = enhancers of SMN2 splice variant expression; Potency, µM (series often up to 46.1 µM), inactives show at the highest dose activity change, positive = activation, most hits filed as activators; HEK293 SMN2-luciferase splicing reporter, luminescence, 30-36 h; 210,000 tested, 2.8% active; AID 1458; also: % of control where 0% means no effect; nearly all actives have a fitted effect of over 55% in size
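HEK293 cells carry an SMN2 minigene-luciferase reporter in which exon 7 inclusion puts luciferase in frame. Cells were seeded at 2000 cells/well, attached for 10-12 hours, then exposed to compounds for 30-36 hours at 37C before ONE-Glo luminescence.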
NPC1 promoter act = NPC1 promoter activation; Huh7 NPC1 promoter luciferase reporter, 24 h; Potency, µM (highest dose often 9.22 µM), inactives show at the highest dose activation, most hits filed as activators; 320,000 tested, 2.4% active; also: % of control where 0% means no effect; nearly all actives have a fitted effect of over 60% in size
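Quantitative HTS used a cell-based reporter: Huh7 cells stably bearing the NPC1 promoter upstream of luciferase were treated with compounds for 24 h, and promoter activation was read as luminescence.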
FLuc modulator = firefly luciferase modulation, counter-screen for miR-21 project; AID 588342; Potency, µM (top dose mostly 57.5 µM), inactives show top-dose activity change, negative = inhibition, actives largely listed as inhibitors; 360,000 tested, 6.9% active; P08659; purified FLuc, Km substrates, luminescence inhibition;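 also: plate controls were vehicle for no effect and reference inhibitor for full effect; nearly all actives have a fitted effect of over 55% in size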
Target sequence (P08659 whole entry, looked up): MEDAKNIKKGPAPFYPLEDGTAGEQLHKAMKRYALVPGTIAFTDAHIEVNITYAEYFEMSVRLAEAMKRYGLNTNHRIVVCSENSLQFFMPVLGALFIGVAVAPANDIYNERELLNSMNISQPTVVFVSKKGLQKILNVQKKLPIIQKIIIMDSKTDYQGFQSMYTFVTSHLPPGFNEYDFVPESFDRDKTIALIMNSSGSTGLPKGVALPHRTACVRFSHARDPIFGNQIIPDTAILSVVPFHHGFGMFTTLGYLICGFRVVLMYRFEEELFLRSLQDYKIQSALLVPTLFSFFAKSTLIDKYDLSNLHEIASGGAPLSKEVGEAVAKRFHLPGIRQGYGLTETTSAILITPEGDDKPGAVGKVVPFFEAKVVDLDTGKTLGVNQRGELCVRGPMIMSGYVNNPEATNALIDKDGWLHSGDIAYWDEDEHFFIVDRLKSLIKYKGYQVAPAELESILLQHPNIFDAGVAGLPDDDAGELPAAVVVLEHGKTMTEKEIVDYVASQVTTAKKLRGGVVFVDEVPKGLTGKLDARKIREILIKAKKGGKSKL
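Purified P. pyralis luciferase (10nM final) with 10uM D-luciferin and 10uM ATP (Km levels) in 50mM Tris acetate pH 7.5, 10mM Mg acetate, 0.01% Tween-20, 0.05% BSA; qHTS 6-point titration, ~60 µM downward; luminescence read.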
uPA surface inh = blocks generation of uPA at the cell surface; cell surface uPA generation assay, qHTS; Potency, µM (top dose mostly 38.3 µM), without a hit: top-dose activity change, negative = inhibition, most hits filed as inhibitors; 330,000 tested, 0.31% active; AID 540303; active = well fitted inhibition curve with a large enough effect; inconclusive = small, poorly fitted or top-dose-only effect; inactive = no such curve, though single readings can be large or run the other way; tested in mouse RAW 264.7 cells; also: % is scaled to controls: 0 for no effect and ±100 for the full control effect; nearly all actives have a fitted effect of over 55% in size
ELG1 genotoxic = inducers of genotoxicity in HEK293T ELG1-luciferase cells. 330,000 tested, 1.3% active. HEK293T ELG1-luciferase reporter, luminescence, 16 h. AID 504466. Potency, µM (highest dose often 46 µM), for the others: at the top dose activity change, positive = activation, actives largely listed as activators; also: % of control where 0% means no effect; nearly all actives have a fitted effect of over 60% in size
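16 hr compound incubation (37 °C, 5% CO2) of HEK293T cells carrying luciferase-tagged ELG1; luciferase then measured by ONE-Glo luminescence after 30 min at RT.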
An asterisk follows results filed as active; ? = inconclusive; / = not tested or not shown; [ ] = remark or other dose. Unless noted, calls follow the shape of the dose curve; as a rule, active = well fitted curve in the direction sought with a large enough effect; inconclusive = small, poorly fitted or top-dose-only effect, or another doubt; inactive = no such curve, though single readings can be large; an effect the other way counts as inactive or inconclusive. Potency is read from the fitted curve at half-maximal effect.

SMILES	Rab9 prom act	SMN2 splice up	NPC1 promoter act	FLuc modulator	uPA surface inh	ELG1 genotoxic
NC(=O)C1CCN(c2nc(-c3ccc(Br)cc3)cs2)CC1	2.5µM*	4µM*	?	-13%	3%	6.5µM*
CC1(c2ccccc2Cl)NC(=O)N(CC(=O)c2ccc3c(c2)OCO3)C1=O (configuration not stated)	2%	/	0%	?	-3%	2%
CCn1c(C)nnc1SCC(=O)Nc1nccs1	3%	/	-5%	0%	2%	1%
COc1ccc(Nc2ncnc3c2cnn3-c2cccc(C)c2)cc1OC	-1%	/	-1%	-1%	2%	0%
O=S(=O)(O)c1ccc(N=Nc2ccccc2)cc1	-3%	-9%[9.22 µM]	-1%	?	6%	-1%
Cc1cc(C(=O)Nc2cc(C)on2)on1	8%	/	-2%	0%	-7%	-6%
CC(=O)c1cccc(NS(=O)(=O)c2ccc(N/C=C/C(=O)c3ccc(F)cc3)cc2)c1	-22%	-99%	-9%	5%	?	2%
N=C1S/C(=C\c2cn[nH]c2-c2ccc(F)cc2)C(=O)N1c1ccccc1F	4µM*	13µM*	3.2µM*	?	-4%	10%
CCN(CC)S(=O)(=O)c1ccc2c(c1)nc(CN(C)C(=O)Nc1ccc(F)cc1)n2C	/	/	/	-7%	/	/
N/C(=N\OC(=O)Cc1ccc(Cl)cc1)c1ccncc1	-4%	-4%	-2%	-4%	5%	-1%
COc1cccc(Oc2nnnn2-c2ccccc2)c1	4µM*	/	?	17µM*	0%	?
CC1=NN(C(N)=S)C(=O)C1N=Nc1cccc(C)c1 (configuration not stated)	?	/	?	?	10%	?
COc1cc(/C=N/O)ccc1OCc1ccc(Cl)cc1	0.4µM*	6.3µM*	0.63µM*	1.3µM*	/	2.1µM*
COc1ccc(C(=O)NCCn2cc(SCC(=O)NCC3CCCO3)c3ccccc32)cc1 (configuration not stated)	-1%	/	1%	-12%	6%	-4%
COC(=O)c1sccc1NC(=O)Nc1ccc(OC)cc1	20%	/	18%	1.7µM*	-3%	?
Cc1cc(C(=O)CSc2nnc(-c3ccncc3)n2-c2ccccc2)c(C)n1C	-6%	-11%	-2%	-6%	1%	-3%
O=C1/C(=C/c2ccccc2)Oc2cc(OC(=O)N3CCOCC3)ccc21	20%	?	?	13µM*	14%	9%
COc1cc2oc(=O)ccc2cc1-c1c(OC)ccc2ccc(=O)oc12	/	/	/	/	8.9µM*	9%
O=C(O)c1cccc(Nc2ncnc3sccc23)c1	15%	4%	28%	7.6µM*	-1%	-1%
O=C(c1ccc(-c2ccc([N+](=O)[O-])cc2)o1)N1CCCCC1	1µM*	?	4µM*	6.7µM*	-20%	?
Cc1cc(C(=O)COC(=O)CNC(=O)c2ccc(Cl)c(Cl)c2)c(C)n1Cc1ccco1	-3%	4%	-2%	-12%	8%	2%
CC1Oc2ccccc2C=C1/C=C1/SC(N2CCOCC2)=NC1=O (configuration not stated)	?	21%	20%	21µM*	-2%	12%
Cc1cn(C)c(CC(=O)N2CCN(c3cccc(Cl)c3)CC2)c1C(=O)O	/	/	/	-16%	/	/
CNc1nc(-c2ccc([N+](=O)[O-])cc2)cs1	?	6%	?	12µM*	-6%	3%
CCOCCc1nn2c(=O)cc(COC(=O)c3ccc(NC(=O)c4ccc(F)cc4)cc3)nc2s1	/	/	/	0%	/	/
c1coc(C2Nc3ccccc3-c3nc4ccccc4n32)c1 (configuration not stated)	?	18µM*	?	21µM*	-13%	?

Screening data: PubChem BioAssay, National Center for Advancing Translational Sciences (NCATS)
